# Experimental data taken from PubChem BioAssay AID1963315 (National Center for Advancing Translational Sciences (NCATS), 2024).
# Inconclusive results are not listed. Active and inactive are the calls of the source. The call rests on the fitted dose curve.
# Target: Tyrosine-protein kinase ABL1 (Homo sapiens) (UniProt P00519)
# Test: ABL1 kinase (ABL1-N-HiBiT) SDR gain of signal screen
# Settings: Purified ABL1-N-HiBiT enzyme, Nano-Glo HiBiT luminescence, 30 min compound incubation; series mostly up to 32.9 µM
# How it was run: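 ABL1-N-HiBiT at 10 nM final in ATP-free buffer, preincubated with compounds 30 min at room temperature in the dark; Nano-Glo HiBiT reagent added, 10 min further incubation, luminescence read for gain of signal versus DMSO.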
# Tyrosine-protein kinase ABL1 (Homo sapiens), sequence (P00519 whole entry, looked up): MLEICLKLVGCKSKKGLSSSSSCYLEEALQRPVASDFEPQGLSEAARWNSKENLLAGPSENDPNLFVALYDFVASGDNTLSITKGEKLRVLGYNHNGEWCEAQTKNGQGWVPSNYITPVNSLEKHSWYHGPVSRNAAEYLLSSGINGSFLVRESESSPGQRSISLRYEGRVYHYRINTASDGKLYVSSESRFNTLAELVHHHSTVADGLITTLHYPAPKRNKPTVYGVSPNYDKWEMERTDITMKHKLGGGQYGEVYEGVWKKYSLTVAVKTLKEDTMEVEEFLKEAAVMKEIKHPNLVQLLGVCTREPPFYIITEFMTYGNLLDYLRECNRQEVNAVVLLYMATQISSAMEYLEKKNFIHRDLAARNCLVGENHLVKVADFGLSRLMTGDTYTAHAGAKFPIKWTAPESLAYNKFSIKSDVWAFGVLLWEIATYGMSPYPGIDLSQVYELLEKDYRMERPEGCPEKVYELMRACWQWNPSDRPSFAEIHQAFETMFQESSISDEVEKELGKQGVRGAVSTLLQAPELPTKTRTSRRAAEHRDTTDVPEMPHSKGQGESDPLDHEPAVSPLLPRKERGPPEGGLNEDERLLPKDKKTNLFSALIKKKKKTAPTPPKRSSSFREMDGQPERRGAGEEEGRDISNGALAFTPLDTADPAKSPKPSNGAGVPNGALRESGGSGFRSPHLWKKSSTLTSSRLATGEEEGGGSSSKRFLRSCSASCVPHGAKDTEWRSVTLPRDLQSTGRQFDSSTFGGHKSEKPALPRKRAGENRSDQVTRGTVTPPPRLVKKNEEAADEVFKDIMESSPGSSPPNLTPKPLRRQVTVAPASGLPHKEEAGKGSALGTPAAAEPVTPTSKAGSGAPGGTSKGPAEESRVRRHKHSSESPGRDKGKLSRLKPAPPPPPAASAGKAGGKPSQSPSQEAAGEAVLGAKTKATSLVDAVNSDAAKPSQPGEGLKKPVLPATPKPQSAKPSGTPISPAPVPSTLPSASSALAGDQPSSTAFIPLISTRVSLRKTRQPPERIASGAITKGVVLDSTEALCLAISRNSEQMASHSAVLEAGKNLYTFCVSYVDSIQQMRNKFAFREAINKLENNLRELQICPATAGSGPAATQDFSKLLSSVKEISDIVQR
row,SMILES,Potency
1,COc1ccc(S(=O)(=O)N(C(C)=O)c2ccccc2/C=C/c2cc[n+]([O-])cc2)cc1,inactive
2,Cc1[nH]nc2ncc(C(=O)N3CCC[C@H]3c3ccc(Cl)cc3)cc12,inactive
3,COc1cc(N2CCC(O)CC2)ccc1Nc1nc(Nc2ccccc2S(=O)(=O)C(C)C)c2[nH]cnc2n1,10800 nM (active)
4,CCN1CCN(Cc2ccc(NC(=O)c3ccc(C)c(NC(=O)c4cncc(-c5cccs5)c4)c3)cc2C(F)(F)F)CC1,5.22 nM (active)
5,CN1CCN(Cc2ccc(-c3cnc4[nH]cc(-c5ccc6[nH]ccc6c5)c4c3)cc2)CC1,331 nM (active)
6,CC(C)(NS(=O)(=O)c1ccc2c(Cl)cnc(N=C(N)N)c2c1)C(=O)O,inactive
7,CCn1nc(C2CCN(C(=O)CCO)CC2)nc1-c1cnc(N)c(-c2nnc(C(C)(C)C)o2)n1,6230 nM (active)
8,COc1ccc(-n2c(C)c([N+](=O)[O-])c3ccc(O)cc32)cc1,inactive
9,c1ccc2c(-c3cnn4cc(-c5ccc(N6CCNCC6)cc5)cnc34)ccnc2c1,148 nM (active)
